Experimental data: PubChem BioAssay (NCI)
The panel holds about 79,000 compounds, 15% with a hit somewhere; the sample as a whole holds those more often. Unmarked numbers belong to inactive results. Active and inactive are the calls of the source. No stated cut-off is given here; in the data, active means growth inhibition above about 70%; inactive means the rest.

How the values were obtained:
[1] = NCI Yeast Anticancer Drug Screen. Data for the rad50 strain (AID 155);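 further: 0% = growth of vehicle-only cultures of the same strain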; conditions: S. cerevisiae rad50 strain growth inhibition, stronger effect = higher value
How it was run: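 Relative growth inhibition (compound vs vehicle) was measured in yeast with a defined repair-gene alteration.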

[2] = NCI Yeast Anticancer Drug Screen. Data for the mec2-1 strain (AID 157); conditions: S. cerevisiae mec2-1 strain, stronger effect = higher value
How it was run: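 Yeast mec2-1 mutant treated with compound. Readout: growth inhibition vs vehicle controls.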

[3] = NCI Yeast Anticancer Drug Screen. Data for the sgs1 mgt1 strain (AID 161);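 further: 0% = growth of cultures given vehicle only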; conditions: S. cerevisiae sgs1 mgt1 strain, stronger effect = higher value
How it was run: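 Genetically altered yeast, compound exposure, growth inhibition relative to vehicle.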

[4] = NCI Yeast Anticancer Drug Screen. Data for the cln2 rad14 strain (AID 165);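 further: 0% = growth equal to vehicle treated cultures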; conditions: S. cerevisiae cln2 rad14 strain, stronger effect = higher value
How it was run: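 cln2 rad14 yeast strain; compound exposure; growth inhibition read vs vehicle controls.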

[5] = NCI Yeast Anticancer Drug Screen. Data for the bub3 strain (AID 167); conditions: S. cerevisiae bub3 mutant strain, stronger effect = higher value
How it was run: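 Screening used yeast with an engineered genetic alteration affecting cell cycle control. Compound-exposed cultures were compared with vehicle cultures, and reduced growth was taken as inhibition.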

[6] = NCI Yeast Anticancer Drug Screen. Data for the mlh1 rad18 strain (AID 175); conditions: S. cerevisiae mlh1 rad18 strain growth inhibition, stronger effect = higher value
How it was run: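 Yeast w/ defined DNA-repair lesions; compound exposure; growth vs vehicle controls → % inhibition.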

[7] = at 5.0 µM (retest, dose inferred, filed as 0.5)
[8] = at 50.0 µM (retest, dose inferred, filed as 5.0)

O=C1CC(O)CC(=O)C1=C(O)CCCCCCCCCCc1ccccc1 (stereo not drawn)
growth inhibition [1, 7]: 25%
growth inhibition [1, 8]: 41%
growth inhibition ([1]; at 50.0 µM): 66.4%
growth inhibition [2, 7]: 25%
growth inhibition [2, 8]: 39%
growth inhibition ([2]; at 50.0 µM): 85.3% (active)
growth inhibition [3, 7]: 36%
growth inhibition [3, 8]: 57%
growth inhibition ([3]; at 50.0 µM): 74.2% (active)
growth inhibition [4, 7]: 24%
growth inhibition [4, 8]: 33%
growth inhibition ([4]; at 50.0 µM): 81.5% (active)
growth inhibition [5, 7]: 30%
growth inhibition [5, 8]: 54%
growth inhibition ([5]; at 50.0 µM): 85.7% (active)
growth inhibition [6, 7]: 40%
growth inhibition [6, 8]: 62%
growth inhibition ([6]; at 50.0 µM): 65.8%

[O-][N+]1=C2CCC/C(=N/O)C2(O)C2CCCCC21N1CCOCC1 (stereo not drawn)
growth inhibition [1, 7]: 26%
growth inhibition [1, 8]: 20%
growth inhibition ([1]; at 50.0 µM): -8.05%
growth inhibition [2, 7]: 29%
growth inhibition [2, 8]: 19%
growth inhibition ([2]; at 50.0 µM): -39.8%
growth inhibition [3, 7]: 24%
growth inhibition [3, 8]: 21%
growth inhibition ([3]; at 50.0 µM): -2.1%
growth inhibition [4, 7]: 23%
growth inhibition [4, 8]: 26%
growth inhibition ([4]; at 50.0 µM): 25.5%
growth inhibition [5, 7]: 22%
growth inhibition [5, 8]: 14%
growth inhibition ([5]; at 50.0 µM): -7.1%
growth inhibition [6, 7]: 28%
growth inhibition [6, 8]: 26%
growth inhibition ([6]; at 50.0 µM): -3.2%

CCCC[NH-].CCCC[NH-].[I][Pt+2][I]
growth inhibition [1, 7]: 30%
growth inhibition [1, 8]: 67%
growth inhibition ([1]; at 50.0 µM): 29.2%
growth inhibition [2, 7]: 22%
growth inhibition [2, 8]: 49%
growth inhibition ([2]; at 50.0 µM): 15%
growth inhibition [3, 7]: 48%
growth inhibition [3, 8]: 70% (active)
growth inhibition ([3]; at 50.0 µM): 60.6%
growth inhibition [4, 7]: 53%
growth inhibition [4, 8]: 57%
growth inhibition ([4]; at 50.0 µM): 15.2%
growth inhibition [5, 7]: 56%
growth inhibition [5, 8]: 68%
growth inhibition ([5]; at 50.0 µM): 49.4%
growth inhibition [6, 7]: 20%
growth inhibition [6, 8]: 62%
growth inhibition ([6]; at 50.0 µM): 41.4%

O=C1OC(=O)C2C(c3ccccc3)=C(c3ccccc3)C(c3ccccc3)=C(c3ccccc3)C12 (stereo not drawn)
growth inhibition [1, 7]: 37%
growth inhibition [1, 8]: 77% (active)
growth inhibition ([1]; at 50.0 µM): 61%
growth inhibition [2, 7]: 35%
growth inhibition [2, 8]: 72% (active)
growth inhibition ([2]; at 50.0 µM): 50%
growth inhibition [3, 7]: 33%
growth inhibition [3, 8]: 62%
growth inhibition ([3]; at 50.0 µM): 54.4%
growth inhibition [4, 7]: 32%
growth inhibition [4, 8]: 67%
growth inhibition ([4]; at 50.0 µM): 76.2% (active)
growth inhibition [5, 7]: 29%
growth inhibition [5, 8]: 63%
growth inhibition ([5]; at 50.0 µM): 56%
growth inhibition [6, 7]: 47%
growth inhibition [6, 8]: 81% (active)
growth inhibition ([6]; at 50.0 µM): 62%

O=C(/C=C/c1cccnc1)c1cc(Cl)ccc1O
growth inhibition [1, 7]: 3%
growth inhibition [1, 8]: 61%
growth inhibition ([1]; at 50.0 µM): 86.9% (active)
growth inhibition [2, 7]: 3%
growth inhibition [2, 8]: 40%
growth inhibition ([2]; at 50.0 µM): 23.9%
growth inhibition [3, 7]: -3%
growth inhibition [3, 8]: 22%
growth inhibition ([3]; at 50.0 µM): 56.9%
growth inhibition [4, 7]: 1%
growth inhibition [4, 8]: 24%
growth inhibition ([4]; at 50.0 µM): 26.6%
growth inhibition [5, 7]: 1%
growth inhibition [5, 8]: 71% (active)
growth inhibition ([5]; at 50.0 µM): 5.2%
growth inhibition [6, 7]: 5%
growth inhibition [6, 8]: 48%
growth inhibition ([6]; at 50.0 µM): 42.5%

CC1(C)CCC(C)(C)c2cc(C(=O)Nc3ccc(C(=O)O)cc3)ccc21
growth inhibition [1, 7]: 21%
growth inhibition [1, 8]: 99% (active)
growth inhibition ([1]; at 50.0 µM): -12.2%
growth inhibition [2, 7]: 22%
growth inhibition [2, 8]: 96% (active)
growth inhibition ([2]; at 50.0 µM): -18.1%
growth inhibition [3, 7]: 20%
growth inhibition [3, 8]: 99% (active)
growth inhibition ([3]; at 50.0 µM): 0.8%
growth inhibition [4, 7]: 36%
growth inhibition [4, 8]: 97% (active)
growth inhibition ([4]; at 50.0 µM): -8.75%
growth inhibition [5, 7]: 13%
growth inhibition [5, 8]: 98% (active)
growth inhibition ([5]; at 50.0 µM): 4%
growth inhibition [6, 7]: 34%
growth inhibition [6, 8]: 97% (active)
growth inhibition ([6]; at 50.0 µM): 5.75%
